Source: PubChem BioAssay AID602350 (Broad Institute, 2012)
Potency and affinity values are given separately. The source made the active and inactive calls.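 How the source made its calls: active means absorbance falls by 30% or more versus neutral controls, with a potency fitted within twice the top valid dose; inconclusive means no clear call, values can overlap the other calls; inactive means change opposite to expected direction, plus the rest.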

Biological target: Protein disulfide-isomerase (Homo sapiens) (UniProt P07237)
Test: inhibition of PDI-driven insulin aggregation – biochemical, turbidity, absorbance, cherry-picked samples, dose response (AID 602350)
Conditions: recombinant PDI insulin aggregation, absorbance 650 nm, 90 min; series mostly up to 19.5 µM

Sequence of Protein disulfide-isomerase (Homo sapiens) (P07237 whole entry, looked up): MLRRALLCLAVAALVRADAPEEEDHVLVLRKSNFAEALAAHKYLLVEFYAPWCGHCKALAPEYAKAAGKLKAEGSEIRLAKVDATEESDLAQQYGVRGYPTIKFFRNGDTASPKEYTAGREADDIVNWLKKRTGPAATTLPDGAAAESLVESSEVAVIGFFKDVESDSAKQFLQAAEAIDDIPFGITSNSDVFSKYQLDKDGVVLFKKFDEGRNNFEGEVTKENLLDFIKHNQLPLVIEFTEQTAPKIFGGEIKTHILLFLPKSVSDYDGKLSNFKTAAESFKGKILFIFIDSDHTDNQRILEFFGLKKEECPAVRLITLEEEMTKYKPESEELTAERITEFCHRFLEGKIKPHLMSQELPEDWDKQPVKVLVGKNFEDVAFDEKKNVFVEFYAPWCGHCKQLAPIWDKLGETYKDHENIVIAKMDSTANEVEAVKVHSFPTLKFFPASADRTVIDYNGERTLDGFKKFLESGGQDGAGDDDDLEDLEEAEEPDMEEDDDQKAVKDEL

SMILES	outcome
CC[C@]12c3[nH]c4cc(-c5ccco5)ccc4c3CCN1C(=O)[C@@H](CC(=O)NCc1ccc(OC)c(OC)c1)C[C@@H]2C(=O)N1CCN(C(=O)C2CC2)CC1	inactive
Cc1cc2c3c(c1)C1(C(=O)N3C(C)(C)CC2C)C(C#N)=C(N)Oc2n[nH]c(C)c21 (stereo not drawn)	inactive
O=C(O)CCc1ccc(-c2cccs2)n1NC(=O)c1ccco1	inactive
CC(=O)OC1CCC2C3CCC4=C(CC(F)C(=O)C4)C3CCC12C (stereo not drawn)	inactive
Cc1nc(C(=O)Nc2cccc(Cl)c2Cl)nn1-c1cc(OC(C)C)c(Cl)cc1Cl	inactive
O=C(NCCCN1CCOCC1)C(Sc1ccccc1)c1ccccc1 (stereo not drawn)	inactive
O=C1C[C@H](c2ccc(O)cc2)Oc2cc(O[C@@H]3O[C@H](CO)[C@@H](O)[C@H](O)[C@H]3O)cc(O[C@@H]3O[C@H](CO)[C@@H](O)[C@H](O)[C@H]3O)c21	inactive
CC(=O)Oc1ccc(C2OC(=O)c3ccccc3N2C(C)=O)cc1 (stereo not drawn)	inactive
CCn1c(SCC(=O)NC2CC2)nnc1-c1ccccc1	inactive
O=C1CCC(=O)N1CCc1c[nH]c2ccccc12	inactive
CC(=O)N(C)C1(c2nnnn2CCOC(=O)Nc2ccc(Cl)cc2)CCCCC1	inactive
CC1(C)CC[C@]2(C(=O)O)CC[C@]3(C)C(=CC[C@@H]4[C@@]5(C)CC[C@H](O[C@@H]6O[C@H](C(=O)O)[C@@H](O)[C@H](O[C@@H]7OC[C@H](O)[C@H](O)[C@H]7O)[C@H]6O)C(C)(C)[C@@H]5CC[C@]43C)[C@@H]2C1	inactive
O=c1cc(CN2CCN(S(=O)(=O)/C=C/c3ccccc3)CC2)c2ccc(O)cc2o1	inactive
C=CC[C@H](CC(=O)N(CCO)Cc1ccccc1)C(=O)N[C@H](COC(=O)[C@@H](CC=C)Cc1ccc(F)cc1)Cc1c[nH]c2ccccc12	inactive
CCOc1ccc2[nH]c(=O)c(CN(CCO)C(=O)CC)cc2c1	inactive
CCOC(=O)C1=C(c2ccccc2)N=c2s/c(=C\c3cccc(O)c3)c(=O)n2C1c1cccs1 (stereo not drawn)	inactive
COc1ccc(CNC(=O)c2ccc(CS(=O)Cc3cccc(Cl)c3)o2)cc1 (stereo not drawn)	inactive
CCOC(=O)C1(C)CCCN(C(=O)c2cccc(Cl)c2)C1 (stereo not drawn)	inactive
C[C@@H]1CN([C@H](C)CO)C(=O)Cc2cc(NC(=O)Nc3ccccc3)ccc2O[C@H]1CN(C)Cc1ccccc1	inactive

SMILES	outcome
Cc1ccc(NC(=O)NC(=O)CN2CCC(C(N)=O)CC2)c(C)c1	inactive
O=C1NC[C@H](Cc2ccccc2)N(C[C@H]2CCCN2C[C@H](Cc2ccc(O)cc2)N2C[C@H](Cc3ccc(O)cc3)N(CC3CCCCCC3)C(=O)C2=O)C1=O	inactive
C[C@H](CO)N1C[C@H](C)[C@@H](CN(C)S(=O)(=O)c2ccc(F)cc2)Oc2ccc(NC(=O)Cc3ccccc3)cc2C1=O	inactive
CN(c1ccccc1)S(=O)(=O)c1cc(C(=O)N2CCN(c3ncccn3)CC2)ccc1Cl	inactive
CCOC(=O)C1(CCOc2ccccc2)CCN(Cc2ccc(C(=O)OC)cc2)CC1	inactive
Cc1noc(C)c1S(=O)(=O)Nc1ccc2c(c1)CC(=O)N([C@@H](C)CO)C[C@H](C)[C@@H](CN(C)S(=O)(=O)c1ccc(F)cc1)O2	inactive
O=C(Nc1nccs1)c1ccc(-c2ccccc2[N+](=O)[O-])o1	inactive
Cc1ccc(O)c(NC(=O)CSc2n[nH]c(-c3ccccc3)n2)c1	inactive
CCCNC(=O)Cn1c(-c2ccc(F)cc2)cc(C(=O)OCC)c1C	inactive
O=C(CCc1nc(-c2ccccc2F)no1)Nc1ccc(Oc2ccccc2)cc1	inactive
O=C1CC(C(=O)N2CCc3ccccc32)CN1c1ccc(F)cc1 (stereo not drawn)	inactive
Cc1[nH]c2ccc(C(=O)NC3CCCC3)cc2c1C	inactive
O=C1CCC(=O)N1c1nc2nc(-c3ccccc3)cc(-c3ccccc3)n2n1	inactive
CC1CCCN(c2cc3c(cc2[N+](=O)[O-])C(=O)N(c2ccccc2)C3=O)C1 (stereo not drawn)	inactive
O=C(NCCc1c[nH]c2ccccc12)/C(=C\c1cccnc1)NC(=O)c1ccccc1Br	inactive
O=C(NC1CCCCC1)C1CCN(S(=O)(=O)c2cccs2)CC1	inactive
CC(C)c1ccc(/C=N/NC(=O)c2ccc(-n3cnnn3)cc2)cc1	inactive
CCCCN(C(=O)C1=CC=CN2CCS(=O)(=O)N=C12)c1ccccc1	inactive
CCC1Nc2ncnc(N3CCCCC3)c2N(Cc2ccc(C)cc2)C1=O (stereo not drawn)	inactive
